Assay outcomes as filed in PubChem BioAssay.
RGS4 inhibitor – blocks human RGS4-accelerated GTP hydrolysis. P49798. Transcreener GDP fluorescence polarization, RGS4-accelerated GTP hydrolysis. Potency, µM (titrated, usually from 114 µM), most hits filed as inhibitors. actives 0.039% (n = 390,000); note: nearly all actives have a fitted effect of over 75% in size
Target sequence (P49798 whole entry, looked up): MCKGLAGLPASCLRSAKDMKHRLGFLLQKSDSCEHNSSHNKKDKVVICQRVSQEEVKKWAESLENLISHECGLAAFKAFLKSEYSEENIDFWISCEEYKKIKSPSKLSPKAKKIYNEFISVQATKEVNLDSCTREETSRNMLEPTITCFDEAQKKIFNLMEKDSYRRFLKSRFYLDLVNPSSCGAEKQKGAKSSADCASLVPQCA
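MLSMR compounds (23 nl, pin-transferred) preincubated 10 min at room temperature with a 500nM (2x) first reagent, then RGS4 at 900nM (2x) plus Transcreener GDP mix added; fluorescence polarization (620/688 nm) read before and after 90 min at 30 °C.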
Eya2 inh – blocks the phosphatase activity of human Eya2; O00167; recombinant Eya2, OMFP fluorescence dephosphorylation (OMFP is methylfluorescein phosphate); Potency, µM (highest dose often 76.9 µM), most hits filed as inhibitors; actives 0.006% (n = 330,000)
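Eya2 protein (added as 0.2 uM solution) was preincubated with compound for 10 min at ambient temperature in 50 mM HEPES pH 7.5, 50 mM NaCl, 5 uM MgCl2, 0.05% BSA, 1 mM DTT. OMFP (added at 50 uM) then reacted 10 min; fluorescence read at 485/525 nm.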
TrxR1 substrate – substrates of rat thioredoxin reductase 1; AID 588456; actives 0.01% (n = 390,000); Potency, µM (highest dose often 114 µM); O89049; purified TrxR1 substrate turnover, NADPH consumption readout; note: nearly all actives have a fitted effect of over 50% in size
Target sequence (O89049 whole entry, looked up): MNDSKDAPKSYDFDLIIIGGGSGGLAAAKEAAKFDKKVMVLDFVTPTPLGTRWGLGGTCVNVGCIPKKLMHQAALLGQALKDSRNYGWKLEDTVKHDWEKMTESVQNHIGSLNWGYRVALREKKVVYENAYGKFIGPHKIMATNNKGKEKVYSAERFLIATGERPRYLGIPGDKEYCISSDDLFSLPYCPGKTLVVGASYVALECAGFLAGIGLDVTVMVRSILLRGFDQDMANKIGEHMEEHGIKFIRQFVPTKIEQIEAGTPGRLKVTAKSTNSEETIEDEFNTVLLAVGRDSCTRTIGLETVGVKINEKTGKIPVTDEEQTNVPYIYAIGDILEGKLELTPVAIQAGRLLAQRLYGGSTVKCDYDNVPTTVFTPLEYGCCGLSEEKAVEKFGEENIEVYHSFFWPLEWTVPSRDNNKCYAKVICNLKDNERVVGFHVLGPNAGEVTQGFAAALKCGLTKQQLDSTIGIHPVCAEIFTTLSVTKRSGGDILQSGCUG
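Rat TrxR1, dispensed at 90 nM, was prereduced with 400 uM NADPH (final) for 5 min at ~22 deg C, then incubated with compound 15 min before 400 uM selenite. A first-read NADPH fluorescence drop versus no-compound background flagged substrates.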
TrxR1 inh – blocks rat thioredoxin reductase 1 | actives 1% (n = 390,000) | recombinant rTrxR1, NADPH fluorescence consumption, selenite substrate | AID 588453 | Potency, µM (series often up to 114 µM), most hits filed as inhibitors | O89049; note: nearly all actives have a fitted effect of over 65% in size
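Rat TrxR1 (90 nM in the dispensed reagent) was pre-reduced with 400 uM NADPH for 5 min at room temperature, then incubated with compound for 15 min. After 400 uM selenite was added, NADPH fluorescence (Ex 340/Em 450 nm) was followed for 8 min.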
mIDH1 inhibitor – inhibitors of human mutant IDH1 R132H; O75874; IDH1-R132H enzyme, NADPH consumption, diaphorase/resazurin fluorescence; Potency, µM (titrated, usually from 76.6 µM), most hits filed as inhibitors; actives 0.093% (n = 390,000); AID 602179; note: nearly all actives have a fitted effect of over 65% in size
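IDH1-R132H (0.5 ug/mL dispensed) in pH 7.5 Tris buffer was preincubated 30 min with compound, then given a substrate mix of 0.016 mM NADPH and 2 mM alpha-KG for 80 min at room temperature; remaining NADPH was read by diaphorase/resazurin fluorescence.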
Hits are given with their value; ! = not active in a repeat; [ ] = remark or other dose. Most compounds without a hit are left out; they make up all but 1.1% or so of the library. Calls come from the whole dose curve; as a rule, active = well fitted curve in the direction sought with a large enough effect; inconclusive = small, poorly fitted or top-dose-only effect, or another doubt; inactive = no such curve, though single readings can be large; an effect the other way counts as inactive or inconclusive.

For CN1CCc2cc(Cl)c(O)cc2[C@@H](c2ccccc2)C1 the results were RGS4 inhibitor 3µM!, Eya2 inh inactive, TrxR1 substrate inactive, TrxR1 inh inactive and mIDH1 inhibitor inactive.
For CC(C)CN1C(=O)CC(Sc2ccccc2C(=O)O)C1=O (stereo unspecified) the results were RGS4 inhibitor inactive, Eya2 inh inactive, TrxR1 substrate inactive, TrxR1 inh inconclusive and mIDH1 inhibitor inactive.
For Cc1ccc(CONC(=O)c2cccc([N+](=O)[O-])c2)cc1 the results were RGS4 inhibitor inactive, Eya2 inh inactive, TrxR1 substrate inactive, TrxR1 inh inactive and mIDH1 inhibitor inactive.
`Cc1ccc(S(=O)(=O)/N=C2/C=C(Sc3ncn[nH]3)C(=O)c3ccccc32)cc1` gave RGS4 inhibitor inactive, Eya2 inh inactive, TrxR1 substrate 10µM, TrxR1 inh inconclusive and mIDH1 inhibitor inactive.
For C=CCn1c(SCC(=O)Nc2ccc(O)cc2)nc2sc(CC)cc2c1=O the results were RGS4 inhibitor inactive, Eya2 inh inactive, TrxR1 substrate inactive, TrxR1 inh inactive and mIDH1 inhibitor inactive.
Screening CC(=O)N1c2ccc(S(=O)(=O)N3CCN(c4cccc(Cl)c4)CC3)cc2CC1C (stereo unspecified) returned RGS4 inhibitor inactive, TrxR1 substrate inactive, TrxR1 inh inactive and mIDH1 inhibitor inactive.
For COc1ccccc1-n1c(SCC(=O)NC(C)(C)C)nnc1-c1ccco1 the results were RGS4 inhibitor inactive, Eya2 inh inactive, TrxR1 substrate inactive, TrxR1 inh 8.9µM and mIDH1 inhibitor inactive.
`CCN1CCc2c(sc(NC(=O)CN3C(=O)c4ccccc4C3=O)c2C(N)=O)C1` gave RGS4 inhibitor inactive, Eya2 inh inactive, TrxR1 substrate inactive, TrxR1 inh inactive and mIDH1 inhibitor inactive.
`CC1CCCC(NC(=O)COC(=O)/C=C/c2ccco2)C1C` (stereo unspecified) gave RGS4 inhibitor inactive, Eya2 inh inactive, TrxR1 substrate inactive, TrxR1 inh 22µM and mIDH1 inhibitor inactive.
Screening O=C1c2c(O)cc(O)cc2OC(c2ccc(O)c(O)c2)C1O (stereo unspecified) returned RGS4 inhibitor inconclusive, Eya2 inh inactive, TrxR1 substrate inactive and TrxR1 inh inconclusive.
CCOC(=O)c1c(NC(=O)CN(CC)CC)sc2c1CCN(C(=O)OCC)C2 was read as RGS4 inhibitor inactive, Eya2 inh inactive, TrxR1 substrate inactive, TrxR1 inh inactive and mIDH1 inhibitor inactive.
`CCc1cccc(C)c1NC(=O)c1ccoc1C` gave RGS4 inhibitor inactive, Eya2 inh inactive[15.4 µM], TrxR1 substrate inactive, TrxR1 inh 20µM and mIDH1 inhibitor inactive.
`CCn1c(SCC(=O)Nc2ccc3c(c2)c2ccccc2n3CC)nnc1-c1ccco1` gave RGS4 inhibitor inconclusive, Eya2 inh inactive, TrxR1 substrate inactive, TrxR1 inh 2.8µM and mIDH1 inhibitor inactive.
Screening CC(C)CC(=O)/C=C/n1c(=S)oc2ccccc21 returned RGS4 inhibitor inactive, Eya2 inh inactive, TrxR1 substrate inactive, TrxR1 inh 6.3µM and mIDH1 inhibitor inactive.
Screening CCOC(=O)c1c(NC(=O)CN2CCOCC2)sc2c1CCCC2=O returned RGS4 inhibitor inactive, Eya2 inh inactive, TrxR1 substrate inactive, TrxR1 inh inactive and mIDH1 inhibitor inactive.
`CS(=O)(=O)c1nc(-c2ccccc2)cc(C(F)(F)F)n1` gave RGS4 inhibitor inconclusive, Eya2 inh inactive, TrxR1 substrate inactive, TrxR1 inh 18µM and mIDH1 inhibitor inactive.
CC(C)Cn1c(SCC(=O)Nc2cccnc2Cl)nnc1-c1ccco1 was read as RGS4 inhibitor inactive, Eya2 inh inactive, TrxR1 substrate inactive, TrxR1 inh 50µM and mIDH1 inhibitor inactive.
Screening O=C(C1CCCCC1)N1C[C@H](O)[C@@H](n2cc(-c3ccc(F)cc3)nn2)C[C@@H]1c1ccccc1 returned mIDH1 inhibitor inactive.
Screening CNc1ccc(C=O)cc1I returned TrxR1 substrate inactive and TrxR1 inh inactive.
For COc1cc(/C=C2/C(=O)N(C)C(=S)N2C)ccc1OCc1cccc(F)c1 the results were RGS4 inhibitor inactive, Eya2 inh inactive, TrxR1 substrate inactive, TrxR1 inh inactive and mIDH1 inhibitor inactive.
Screening Oc1c(C(c2ccc(Cl)cc2)N2CCCC2)cc(Cl)c2cccnc12 (stereo unspecified) returned RGS4 inhibitor inactive, Eya2 inh inactive, TrxR1 substrate inactive, TrxR1 inh 50µM and mIDH1 inhibitor inactive.
`COc1ccccc1NC(=O)CSc1ccc(-c2ccco2)nn1` gave RGS4 inhibitor inactive, Eya2 inh inactive, TrxR1 substrate inactive, TrxR1 inh 50µM and mIDH1 inhibitor inactive.
`COc1ccc(-c2cc3ccc(OC(C)C(=O)O)cc3oc2=O)cc1` (stereo unspecified) gave RGS4 inhibitor inactive, Eya2 inh inactive, TrxR1 substrate inactive, TrxR1 inh 71µM and mIDH1 inhibitor inactive.
CC(=O)c1ccc2c(c1)C1C=CCC1C(c1ccc(S(=O)(=O)N3CCOCC3)cc1)N2 (stereo unspecified) was read as RGS4 inhibitor inactive, Eya2 inh inactive, TrxR1 substrate inactive, TrxR1 inh 50µM and mIDH1 inhibitor inactive.
`COC(=O)Cn1c(=O)c2cccn2c2cccnc21` gave RGS4 inhibitor inactive, TrxR1 substrate inactive and TrxR1 inh inactive.
For COc1cccc(/C(O)=C/C(=O)C(=O)Nc2ccc(S(=O)(=O)NC(C)=O)cc2)c1 the results were RGS4 inhibitor inactive, Eya2 inh inactive, TrxR1 substrate inactive, TrxR1 inh 22µM and mIDH1 inhibitor inactive.
For O=C(CSc1nnc(C2CCCCC2)n1Cc1ccccc1)NCc1ccco1 the results were RGS4 inhibitor inactive, Eya2 inh inactive, TrxR1 substrate inactive, TrxR1 inh 45µM and mIDH1 inhibitor inactive.
For Cc1cc(-c2n[nH]c(=S)n2/N=C/C=C/c2ccccc2)n[nH]1 the results were RGS4 inhibitor inactive, Eya2 inh inactive, TrxR1 substrate inactive, TrxR1 inh inconclusive and mIDH1 inhibitor inactive.
For COc1ccccc1N1C(=O)C=C(Sc2nc(C)cc(C)n2)C1=O the results were RGS4 inhibitor inconclusive, Eya2 inh inactive, TrxR1 substrate inactive[11.4 µM], TrxR1 inh 2.8µM and mIDH1 inhibitor inactive.
For Cc1cc(C)c(C)c(S(=O)(=O)ON2C(=O)c3ccccc3C2=O)c1C the results were RGS4 inhibitor inconclusive, Eya2 inh inactive, TrxR1 substrate inactive, TrxR1 inh 1.3µM and mIDH1 inhibitor inactive.
`O=C(CCNc1ccc(F)cc1)c1cccc([N+](=O)[O-])c1` gave RGS4 inhibitor inactive, Eya2 inh inactive, TrxR1 substrate inactive, TrxR1 inh 3.5µM and mIDH1 inhibitor inactive.
`Cc1ccc(-c2nnc(-c3cccc4ccccc34)o2)cc1` gave RGS4 inhibitor inactive, TrxR1 substrate inactive, TrxR1 inh inactive and mIDH1 inhibitor inactive.
For O=C(Nc1ccc(N2CCOCC2)nc1N1CCOCC1)c1cccc(C(F)(F)F)c1 the results were RGS4 inhibitor inactive, Eya2 inh inactive, TrxR1 substrate inactive, TrxR1 inh inactive and mIDH1 inhibitor inactive.
`CC1CCCN(C(=O)c2cc(-c3cccs3)nc3ccccc23)C1` (stereo unspecified) gave RGS4 inhibitor inactive, Eya2 inh inactive, TrxR1 substrate inactive, TrxR1 inh inactive and mIDH1 inhibitor inactive.
